Measured values from PubChem BioAssay (NCI).
The panel holds about 79,000 compounds, 15% with a hit somewhere; the sample as a whole holds those more often. Activity calls are given as the source filed them. No stated cut-off is given here; in the data, active means growth inhibition above about 70%; inactive means the rest.

Tests used:
[1] = NCI Yeast Anticancer Drug Screen. Data for the rad52 strain (AID 147);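 further: 0% = growth of vehicle-treated control cultures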; conditions: S. cerevisiae rad52 mutant growth inhibition, active compounds read high
Procedure, shortened: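 Yeast strain carrying a DNA damage repair alteration was exposed to test compounds. Growth inhibition was measured relative to vehicle-treated controls.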

[2] = NCI Yeast Anticancer Drug Screen. Data for the wt1 strain (AID 149);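 further: 0% = growth of vehicle-treated wt1 cultures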; conditions: S. cerevisiae wt1 strain (SPY 50644) growth inhibition, active compounds read high
Procedure, shortened: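 Measured: growth of wt1 yeast under compound versus vehicle treatment, reported as inhibition.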

[3] = NCI Yeast Anticancer Drug Screen. Data for the rad50EPP+ strain (AID 151);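 further: 0% = growth of vehicle-treated control cultures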; conditions: S. cerevisiae rad50 mutant strain, active compounds read high
Procedure, shortened: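 Yeast strain carrying rad50 alteration (rad50EPP+) exposed to compounds; growth inhibition measured relative to vehicle-treated controls.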

[4] = NCI Yeast Anticancer Drug Screen. Data for the mgt1 strain (AID 153); conditions: S. cerevisiae mgt1 mutant growth inhibition, active compounds read high
Procedure, shortened: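 Yeast mgt1 strain (DNA repair/cell-cycle alteration panel) exposed to compounds; growth inhibition measured relative to vehicle-treated controls.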

[5] = NCI Yeast Anticancer Drug Screen. Data for the rad50 strain (AID 155);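 further: 0% = growth of vehicle-only cultures of the same strain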; conditions: S. cerevisiae rad50 strain growth inhibition, active compounds read high
Procedure, shortened: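 Growth of the mutant yeast was measured after compound exposure and referenced to vehicle-treated cultures.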

[6] = NCI Yeast Anticancer Drug Screen. Data for the mec2-1 strain (AID 157); conditions: S. cerevisiae mec2-1 strain, active compounds read high
Procedure, shortened: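 mec2-1 yeast strain, carrying an alteration in DNA damage repair or cell cycle control, was exposed to compounds; growth inhibition was measured relative to vehicle-treated controls.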

[7] = NCI Yeast Anticancer Drug Screen. Data for the rad14 strain (AID 159);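 further: 0% = growth of vehicle-treated control cultures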; conditions: S. cerevisiae rad14 strain growth inhibition, active compounds read high
Procedure, shortened: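 Here, inhibition of yeast growth was measured after compound exposure, using a strain with a genetic defect in DNA damage repair and vehicle-treated cultures as the reference.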

[8] = NCI Yeast Anticancer Drug Screen. Data for the sgs1 mgt1 strain (AID 161);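 further: 0% = growth of cultures given vehicle only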; conditions: S. cerevisiae sgs1 mgt1 strain, active compounds read high
Procedure, shortened: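 Growth of a repair-deficient yeast mutant was monitored after compound treatment and expressed as inhibition relative to vehicle-treated cultures.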

[9] = NCI Yeast Anticancer Drug Screen. Data for the CLN2oe strain (AID 163);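 further: 0% = growth of vehicle-only control cultures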; conditions: S. cerevisiae CLN2oe strain, active compounds read high
Procedure, shortened: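 Yeast cells carrying a defined cell-cycle control alteration were exposed to test compounds. Growth inhibition was scored against vehicle-treated control cultures.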

[10] = NCI Yeast Anticancer Drug Screen. Data for the cln2 rad14 strain (AID 165);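 further: 0% = growth equal to vehicle treated cultures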; conditions: S. cerevisiae cln2 rad14 strain, active compounds read high
Procedure, shortened: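 Yeast carrying cln2 and rad14 alterations (cell cycle control and DNA damage repair) were exposed to compounds. Growth inhibition was measured against vehicle-treated controls.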

[11] = NCI Yeast Anticancer Drug Screen. Data for the bub3 strain (AID 167); conditions: S. cerevisiae bub3 mutant strain, active compounds read high
Procedure, shortened: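 Whole-cell yeast assay. The mutant strain was incubated with compounds, and growth inhibition was determined by comparison with vehicle-treated cells.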

[12] = NCI Yeast Anticancer Drug Screen. Data for the wt2 strain (AID 169);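 further: 0% = growth of vehicle-treated yeast cultures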; conditions: S. cerevisiae wt2 strain growth inhibition, active compounds read high
Procedure, shortened: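 Yeast cells were exposed to test compounds, and growth inhibition was measured relative to vehicle-treated controls.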

[13] = NCI Yeast Anticancer Drug Screen. Data for the mlh1 strain (AID 171);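 further: 0% = growth of vehicle-treated control cultures of the same strain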; conditions: S. cerevisiae mlh1 strain growth inhibition, active compounds read high
Procedure, shortened: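 Yeast carrying a defined genetic alteration in DNA damage repair or cell cycle control were exposed to test compounds. Growth inhibition was measured relative to vehicle-treated controls.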

[14] = NCI Yeast Anticancer Drug Screen. Data for the sgs1 strain (AID 173);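 further: 0% = growth of vehicle-only control cultures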; conditions: S. cerevisiae sgs1 mutant, active compounds read high
Procedure, shortened: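 Yeast mutant strains carrying defined defects in DNA damage repair or cell cycle control were exposed to test compounds. Growth inhibition was scored against vehicle-treated controls.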

[15] = NCI Yeast Anticancer Drug Screen. Data for the mlh1 rad18 strain (AID 175); conditions: S. cerevisiae mlh1 rad18 strain growth inhibition, active compounds read high
Procedure, shortened: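 Growth inhibition of the yeast strain was measured after compound exposure and expressed relative to vehicle-treated controls. The strain carries defined defects in DNA damage repair.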

[16] = NCI Yeast Anticancer Drug Screen. Data for the rad18 strain (AID 177); conditions: S. cerevisiae rad18 mutant growth inhibition, active compounds read high
Procedure, shortened: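 Yeast carrying a defined DNA damage repair alteration were exposed to compounds. Growth inhibition was expressed relative to vehicle-treated controls.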

[17] = at 5.0 µM (retest, dose inferred, filed as 0.5)
[18] = at 50.0 µM (retest, dose inferred, filed as 5.0)

Measured: growth inhibition

NC(=S)N/N=C\c1nccc2ccccc12
inactive: [1]; at 1.2 µM -10% | [1]; at 3.7 µM -3% | [1]; at 11.0 µM 40% | [2]; at 1.2 µM -6% | [2]; at 3.7 µM -7% | [2]; at 11.0 µM 16% | [3]; at 1.2 µM 1% | [3]; at 3.7 µM -1% | [3]; at 11.0 µM -16% | [3]; at 33.0 µM 27% | [4]; at 1.2 µM -2% | [4]; at 3.7 µM -6% | [4]; at 11.0 µM 21% | [5]; at 1.2 µM -5% | [5]; at 3.7 µM -3% | [5]; [17] -151% | [5]; at 11.0 µM 46% | [6]; at 1.2 µM 4% | [6]; at 3.7 µM 46% | [6]; [17] 50% | [7]; at 1.2 µM -3% | [7]; at 3.7 µM 4% | [7]; at 11.0 µM 51% | [8]; [17] -64% | [9]; at 1.2 µM 0% | [9]; at 3.7 µM -11% | [9]; at 11.0 µM 35% | [10]; [17] -99% | [11]; at 1.2 µM -9% | [11]; at 3.7 µM -15% | [11]; [17] -107% | [11]; at 11.0 µM 26% | [12]; at 1.2 µM -5% | [12]; at 3.7 µM -4% | [12]; at 11.0 µM 14% | [13]; at 1.2 µM 3% | [13]; at 3.7 µM -9% | [13]; at 11.0 µM 34% | [14]; at 1.2 µM -3% | [14]; at 3.7 µM 6% | [14]; at 11.0 µM 50% | [15]; [17] -135% | [16]; at 1.2 µM -1% | [16]; at 3.7 µM 3% | [16]; at 11.0 µM 39%
active: [1]; at 33.0 µM 95% | [1]; at 100.0 µM 99% | [2]; at 33.0 µM 76% | [2]; at 100.0 µM 99% | [3]; at 100.0 µM 97% | [4]; at 33.0 µM 97% | [4]; at 100.0 µM 99% | [5]; at 33.0 µM 97% | [5]; [18] 96% | [5]; at 50.0 µM 99% | [5]; at 100.0 µM 97% | [6]; at 11.0 µM 97% | [6]; at 33.0 µM 99% | [6]; [18] 98% | [6]; at 50.0 µM 99.5% | [6]; at 100.0 µM 99% | [7]; at 33.0 µM 98% | [7]; at 100.0 µM 99% | [8]; [18] 98% | [8]; at 50.0 µM 99% | [9]; at 33.0 µM 96% | [9]; at 100.0 µM 99% | [10]; [18] 97% | [10]; at 50.0 µM 97.5% | [11]; at 33.0 µM 96% | [11]; [18] 97% | [11]; at 50.0 µM 99.2% | [11]; at 100.0 µM 97% | [12]; at 33.0 µM 97% | [12]; at 100.0 µM 99% | [13]; at 33.0 µM 97% | [13]; at 100.0 µM 99% | [14]; at 33.0 µM 99% | [14]; at 100.0 µM 99% | [15]; [18] 96% | [15]; at 50.0 µM 98.4% | [16]; at 33.0 µM 97% | [16]; at 100.0 µM 99%

CCCCCCCC1(N=[N+]=[N-])C(=O)c2ccccc2N(C)C1=O (stereo unspecified)
inactive: [1]; at 1.2 µM 2% | [1]; at 3.7 µM 18% | [1]; at 11.0 µM 18% | [1]; at 33.0 µM 68% | [2]; at 1.2 µM 7% | [2]; at 3.7 µM 7% | [2]; at 11.0 µM 7% | [2]; at 33.0 µM 59% | [3]; at 1.2 µM 5% | [3]; at 3.7 µM 15% | [3]; at 11.0 µM 24% | [3]; at 33.0 µM 54% | [3]; at 100.0 µM 65% | [4]; at 1.2 µM -11% | [4]; at 3.7 µM -18% | [4]; at 11.0 µM -2% | [4]; at 33.0 µM 51% | [4]; at 100.0 µM 69% | [5]; at 1.2 µM -1% | [5]; at 3.7 µM 1% | [5]; [17] -4% | [5]; at 11.0 µM 13% | [5]; at 33.0 µM 67% | [5]; [18] 60% | [6]; at 1.2 µM -3% | [6]; at 3.7 µM -27% | [6]; [17] -1% | [6]; at 11.0 µM -2% | [7]; at 1.2 µM -23% | [7]; at 3.7 µM -20% | [7]; at 11.0 µM -20% | [7]; at 33.0 µM 39% | [7]; at 100.0 µM 63% | [8]; [17] -7% | [9]; at 1.2 µM 21% | [9]; at 3.7 µM 8% | [9]; at 11.0 µM 23% | [9]; at 33.0 µM 61% | [10]; [17] 30% | [10]; at 50.0 µM 68.7% | [11]; at 1.2 µM -9% | [11]; at 3.7 µM -17% | [11]; [17] 3% | [11]; at 11.0 µM -15% | [11]; at 33.0 µM 52% | [11]; at 50.0 µM 64.5% | [11]; at 100.0 µM 69% | [12]; at 1.2 µM 13% | [12]; at 3.7 µM 16% | [12]; at 11.0 µM 20% | [12]; at 33.0 µM 57% | [12]; at 100.0 µM 67% | [13]; at 1.2 µM 20% | [13]; at 3.7 µM 10% | [13]; at 11.0 µM 18% | [13]; at 33.0 µM 61% | [14]; at 1.2 µM 9% | [14]; at 3.7 µM 14% | [14]; at 11.0 µM 20% | [15]; [17] 0% | [16]; at 1.2 µM 18% | [16]; at 3.7 µM 12% | [16]; at 11.0 µM 20% | [16]; at 33.0 µM 67%
active: [1]; at 100.0 µM 75% | [2]; at 100.0 µM 73% | [5]; at 50.0 µM 79.3% | [5]; at 100.0 µM 74% | [6]; at 33.0 µM 72% | [6]; [18] 80% | [6]; at 50.0 µM 81.2% | [6]; at 100.0 µM 80% | [8]; [18] 71% | [8]; at 50.0 µM 79.5% | [9]; at 100.0 µM 79% | [10]; [18] 75% | [11]; [18] 83% | [13]; at 100.0 µM 78% | [14]; at 33.0 µM 71% | [14]; at 100.0 µM 85% | [15]; [18] 87% | [15]; at 50.0 µM 76.3% | [16]; at 100.0 µM 83%
